Test results: PubChem BioAssay AID2284344 (EPA ToxCast)
Inconclusive results are not listed. Active and inactive are the calls of the source. Rule for the calls: active = hit-call score of the fitted dose curve at least 0.9, where 1 is the maximum; inconclusive = response in the unintended direction; inactive = score below 0.9.

The compounds below were run on frog Peroxisome Proliferator-activated Receptor-alpha (PPARa), gene 398843 (assay: ATG_frPPARa_EcoTox2: Attagene TRANS-FACTORIAL EcoTox-2 HepG2 Assay for frog Peroxisome Proliferator-activated Receptor-alpha (PPARa)).
Experimental: ATG_EcoTox2 is a cell-based, multiplexed assay created by modifying the existing Attagene TRANS-FACTORIAL system to include a panel of nuclear receptors from some or all the following species: human (Homo sapiens), african clawed frog (Xenopus laevis), rainbow trout (Oncorhynchus mykiss), japanese medaka (Oryzias latipes), and zebrafish (Danio rerio). The ECOTOX2-FACTORIAL format uses HepG2, a human liver cell line, with measurements taken at 24 hours after chemical dosing in a 24-well plate. ATG_frPPARa_EcoTox2 is one of 29 assay components calculated in the ATG_EcoTox2 assay. It is designed to make measurements of mRNA induction, a form of inducible reporter, as detected with fluorescence intensity signals by Reverse transcription polymerase chain reaction (RT-PCR) and Capillary electrophoresis technology.The assay endpoint ATG_frPPARa_EcoTox2 was analyzed in the positive analysis fitting direction relative to DMSO as the negative control and baseline of activity. Using a type of inducible reporter, measures of mRNA for gain-of-signal activity can be used to understand the reporter gene at the transcription factor-level as they relate to the gene PPARa. Furthermore, this assay endpoint can be referred to as a primary readout, because this assay has produced multiple assay endpoints where this one serves a reporter gene function. To generalize the intended target to other relatable targets, this assay endpoint is annotated to the nuclear receptor intended target family, where the subfamily is non-steroidal.
Human liver HepG2 cells are transiently transfected with multiple reporter transcription units (MRTUs) in 6-well plates using FuGene 6 reagent (Roche; 3 ml FuGene/1 mg DNA). The MRTU constructs are regulated by a cis-regulating element (promoter). Each RTU expresses a GAL4-UAS that regulates the transcription of a nearby target reporter gene sequence. A major difference between the CIS and TRANS system is that in CIS activities of endogenous TFs are measured, whereas the TRANS assay evaluates changes in activities of exogenous, chimeric NR-Gal4 proteins. […] At the end of 24 hour incubation, total RNA was isolated using TriZol reagent (Invitrogen). The isolated RNA is then reverse-transcribed using oligo(dT) primer and Mo-MLV reverse transcriptase (Invitrogen) with DNAse I (Ambion) treatment for 30 min. The one-tenth of the produced cDNA was amplified by PCR using Taq DNA polymerase (Invitrogen) and two reporter sequence-specific primers. The PCR products were fluorescently labeled by primer extension with 6-arboxyfluorescein (6-FAM) 5'-labeled reporter sequence-specific primer (2 min at 95 C, 20 s at 68 C and 10 min at 72 C) and these products were digested with 5U of HpaI (New England Biolabs) for 2h at 37 C. The fragments were purified using Qiaquick PCR columns (Qiagen), analyzed on an ABI 3130xL genetic analyzer (Applied Biosystems) with peak positions identified by using a set of X-rhodamine (ROX)-labeled MapMarker1000 molecular weight standards (BioVentures). The raw capillary electrophoresis data was processed using Attagraph software (Attagene).

Compound	outcome	AC50
CC(C)OC(=O)C(C)(C)Oc1ccc(C(=O)c2ccc(Cl)cc2)cc1	inactive	–
CC(C)(Oc1ccc(Cl)cc1)C(=O)O	inactive	–
C[C@]12C=CC(=O)C=C1CC[C@@H]1[C@@H]2C(=O)C[C@@]2(C)[C@H]1CC[C@]2(O)C(=O)CO	inactive	–
C[C@@H]1C[C@H]2[C@@H]3CCC4=CC(=O)C=C[C@]4(C)[C@@]3(F)[C@@H](O)C[C@]2(C)[C@@]1(O)C(=O)COP(=O)(O)O	inactive	–
Cc1cccc(Nc2cc(Cl)nc(SCC(=O)O)n2)c1C	–	11.9 µM (active)
CC(c1cc2ccccc2s1)N(O)C(N)=O (stereo not drawn)	inactive	–
CC(C)(Oc1ccc(CCNC(=O)c2ccc(Cl)cc2)cc1)C(=O)O	–	23.6 µM (active)
C=C(c1ccc(C(=O)O)cc1)c1cc2c(cc1C)C(C)(C)CCC2(C)C	inactive	–
Cc1nc(-c2ccc(C(F)(F)F)cc2)sc1C(=O)NCc1ccc(OC(C)(C)C(=O)O)cc1	–	0.0823 µM (active)
Cc1c(C)c2c(c(C)c1O)CCC(C)(COc1ccc(CC3SC(=O)NC3=O)cc1)O2 (stereo not drawn)	inactive	–
Cc1ccc(C)c(OCCCC(C)(C)C(=O)O)c1	–	50 µM (active)
CN(CCOc1ccc(CC2SC(=O)NC2=O)cc1)c1ccccn1 (stereo not drawn)	–	8.4 µM (active)
CC(C)(Oc1ccc(C2CC2(Cl)Cl)cc1)C(=O)O (stereo not drawn)	–	113 µM (active)
